Consider 1 sequence from publication PMC7862700, “An all-to-all approach to the identification of sequence-specific readers for epigenetic DNA modifications on cytosine”.

Common to all, as to assay: DAPPL (digital affinity profiling via proximity ligation, sequencing); 10 mM Tris-HCl pH 7.5, 50 mM NaCl, 1 mM DTT, 4% glycerol, room temperature, 30 min; GST-TFs on glutathione beads, 16-mer random dsDNA library, 0.1% formaldehyde crosslink after washing; high values mean tight binding
In experiment [1] the target is T1, FEV (Homo sapiens, UniProt Q99581 1-238).
T1 sequence: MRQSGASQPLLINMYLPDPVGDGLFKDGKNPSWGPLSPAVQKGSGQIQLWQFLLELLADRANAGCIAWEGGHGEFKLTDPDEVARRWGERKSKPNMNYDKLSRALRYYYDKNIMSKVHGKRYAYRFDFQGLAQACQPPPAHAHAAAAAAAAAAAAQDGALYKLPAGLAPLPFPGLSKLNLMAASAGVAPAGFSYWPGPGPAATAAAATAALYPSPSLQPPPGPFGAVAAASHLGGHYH
The settings on record: protein: recombinant; tags: N-terminal GST; dsDNA, one strand shown. An outline of the steps: (§1)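 Binding signal is each hexamer's read frequency for a factor divided by its frequency in the tag-only sample. The factors were GST-fused human transcription factors from yeast, captured on glutathione beads, DNA-barcoded and pooled with that sample. Pools were incubated with 200 nmole of a random double-stranded 16-mer DNA library in Tris/NaCl/DTT/glycerol buffer at room temperature for 30 min, then washed, crosslinked with 0.1% formaldehyde, proximity-ligated with BsaI/T4 ligase (1 h, 37 °C), PCR-amplified and sequenced on an Illumina NextSeq500.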

Experiment [2] has as its target ETV5 (Homo sapiens, UniProt P41161 1-510). The settings on record: protein: recombinant; tags: N-terminal GST; dsDNA, one strand shown. In short, it runs like this: as §1
Experiment [3] has as its target HSF1 (Homo sapiens, UniProt Q00613 1-529). The conditions noted are these: protein: recombinant; tags: N-terminal GST; chain copies: 3; dsDNA, one strand shown. In short, it runs like this:
as §1

Experiment [4] has as its target T2, SPIC (Homo sapiens, UniProt Q8N5J4 1-248).
T2 sequence: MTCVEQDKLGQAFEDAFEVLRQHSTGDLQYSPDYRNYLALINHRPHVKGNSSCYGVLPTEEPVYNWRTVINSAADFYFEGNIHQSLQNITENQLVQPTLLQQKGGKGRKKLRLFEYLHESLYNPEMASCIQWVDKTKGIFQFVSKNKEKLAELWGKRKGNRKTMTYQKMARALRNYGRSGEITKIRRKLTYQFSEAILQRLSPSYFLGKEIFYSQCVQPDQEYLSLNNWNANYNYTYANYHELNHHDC
The conditions noted are these: protein: recombinant; tags: N-terminal GST; dsDNA, one strand shown. An outline of the steps: as §1

The target of experiment [5] is ELF4 (Homo sapiens, UniProt Q99607 1-663). The conditions noted are these: protein: recombinant; tags: N-terminal GST; dsDNA, one strand shown. In short, it runs like this: as §1
For experiment [6], the target named is T3, ELK4 (Homo sapiens, UniProt P28324-2 1-405).
T3 sequence: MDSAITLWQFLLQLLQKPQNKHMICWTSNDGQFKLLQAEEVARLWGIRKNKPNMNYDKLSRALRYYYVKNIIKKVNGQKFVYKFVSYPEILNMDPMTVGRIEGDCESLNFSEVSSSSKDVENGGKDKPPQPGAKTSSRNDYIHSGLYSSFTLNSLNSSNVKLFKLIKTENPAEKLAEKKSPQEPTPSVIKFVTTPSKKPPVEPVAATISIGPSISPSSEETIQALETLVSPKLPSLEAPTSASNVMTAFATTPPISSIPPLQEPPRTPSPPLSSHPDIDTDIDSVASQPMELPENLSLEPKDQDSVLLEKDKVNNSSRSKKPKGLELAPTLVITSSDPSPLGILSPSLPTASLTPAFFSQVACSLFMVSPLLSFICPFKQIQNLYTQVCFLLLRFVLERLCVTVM
The settings on record: protein: recombinant; tags: N-terminal GST; dsDNA, one strand shown. An outline of the steps:
as §1

In experiment [7] the target is T4, ETV2 (Homo sapiens, UniProt O00321 1-342).
T4 sequence: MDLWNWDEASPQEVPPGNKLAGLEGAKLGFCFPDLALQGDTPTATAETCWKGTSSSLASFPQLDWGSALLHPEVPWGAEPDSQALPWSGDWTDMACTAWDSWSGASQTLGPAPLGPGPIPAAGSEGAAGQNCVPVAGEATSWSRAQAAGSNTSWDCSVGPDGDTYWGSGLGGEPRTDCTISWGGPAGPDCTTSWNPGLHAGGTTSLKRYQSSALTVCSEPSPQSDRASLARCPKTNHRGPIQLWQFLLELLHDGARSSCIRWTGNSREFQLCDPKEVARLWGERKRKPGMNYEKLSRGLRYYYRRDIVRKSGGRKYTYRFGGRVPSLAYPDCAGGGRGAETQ
The settings on record: protein: recombinant; tags: N-terminal GST; dsDNA, one strand shown. In short, it runs like this: as §1

The target in experiment [8] is T5, ELF3 (Homo sapiens, UniProt P78545 1-371).
T5 sequence: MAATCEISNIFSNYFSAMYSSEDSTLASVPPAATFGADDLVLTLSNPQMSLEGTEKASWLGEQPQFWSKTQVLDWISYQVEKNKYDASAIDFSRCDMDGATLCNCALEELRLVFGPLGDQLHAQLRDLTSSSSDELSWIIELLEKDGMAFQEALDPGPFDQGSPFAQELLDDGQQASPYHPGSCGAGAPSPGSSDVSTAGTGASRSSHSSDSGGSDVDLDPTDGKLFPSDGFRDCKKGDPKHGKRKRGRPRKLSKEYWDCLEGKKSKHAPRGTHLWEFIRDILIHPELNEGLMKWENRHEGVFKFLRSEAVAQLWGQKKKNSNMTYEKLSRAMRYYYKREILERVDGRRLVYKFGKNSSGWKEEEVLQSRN
The conditions noted are these: protein: recombinant; tags: N-terminal GST; dsDNA, one strand shown. In short, it runs like this: as §1

Experiment [9] addresses CRX (Homo sapiens, UniProt O43186 1-299). The conditions noted are these: protein: recombinant; tags: N-terminal GST; dsDNA, one strand shown. An outline of the steps:
as §1

Experiment [10] addresses ETV1 (Homo sapiens, UniProt P50549 1-477). The conditions noted are these: protein: recombinant; tags: N-terminal GST; dsDNA, one strand shown. An outline of the steps: as §1
In experiment [11] the target is T6, ERF (Homo sapiens, UniProt P50548 1-548).
T6 sequence: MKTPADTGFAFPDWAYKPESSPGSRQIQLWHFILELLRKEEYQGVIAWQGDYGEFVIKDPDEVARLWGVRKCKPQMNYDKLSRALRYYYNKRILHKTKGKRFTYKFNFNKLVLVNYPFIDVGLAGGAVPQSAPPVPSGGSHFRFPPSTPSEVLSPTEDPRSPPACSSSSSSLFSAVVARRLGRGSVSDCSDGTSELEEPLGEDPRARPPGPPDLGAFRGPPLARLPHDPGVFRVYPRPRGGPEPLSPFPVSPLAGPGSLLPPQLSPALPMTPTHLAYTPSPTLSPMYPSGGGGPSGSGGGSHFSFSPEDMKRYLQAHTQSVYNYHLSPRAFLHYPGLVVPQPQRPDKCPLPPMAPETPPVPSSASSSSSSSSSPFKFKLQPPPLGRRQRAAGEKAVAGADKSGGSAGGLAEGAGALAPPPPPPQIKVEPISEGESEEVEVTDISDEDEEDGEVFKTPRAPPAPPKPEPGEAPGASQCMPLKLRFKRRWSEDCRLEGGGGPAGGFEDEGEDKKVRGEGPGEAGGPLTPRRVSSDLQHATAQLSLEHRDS
The settings on record: protein: recombinant; tags: N-terminal GST; dsDNA, one strand shown. In short, it runs like this:
as §1

For experiment [12], the target named is T7, ETV3L (Homo sapiens, UniProt Q6ZN32 1-361).
T7 sequence: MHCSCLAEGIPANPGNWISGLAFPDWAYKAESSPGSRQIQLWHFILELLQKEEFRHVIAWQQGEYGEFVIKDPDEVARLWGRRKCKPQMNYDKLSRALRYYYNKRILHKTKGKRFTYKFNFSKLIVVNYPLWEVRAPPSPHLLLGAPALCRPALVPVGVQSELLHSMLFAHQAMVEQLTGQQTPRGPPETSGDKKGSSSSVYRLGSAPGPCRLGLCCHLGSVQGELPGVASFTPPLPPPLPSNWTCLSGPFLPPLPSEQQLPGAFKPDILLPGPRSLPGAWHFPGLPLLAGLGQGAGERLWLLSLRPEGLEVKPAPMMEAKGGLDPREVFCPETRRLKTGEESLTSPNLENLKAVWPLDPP
The conditions noted are these: protein: recombinant; tags: N-terminal GST; dsDNA, one strand shown. An outline of the steps:
as §1

The target in experiment [13] is T8, ETS2 (Homo sapiens, UniProt P15036 1-469).
T8 sequence: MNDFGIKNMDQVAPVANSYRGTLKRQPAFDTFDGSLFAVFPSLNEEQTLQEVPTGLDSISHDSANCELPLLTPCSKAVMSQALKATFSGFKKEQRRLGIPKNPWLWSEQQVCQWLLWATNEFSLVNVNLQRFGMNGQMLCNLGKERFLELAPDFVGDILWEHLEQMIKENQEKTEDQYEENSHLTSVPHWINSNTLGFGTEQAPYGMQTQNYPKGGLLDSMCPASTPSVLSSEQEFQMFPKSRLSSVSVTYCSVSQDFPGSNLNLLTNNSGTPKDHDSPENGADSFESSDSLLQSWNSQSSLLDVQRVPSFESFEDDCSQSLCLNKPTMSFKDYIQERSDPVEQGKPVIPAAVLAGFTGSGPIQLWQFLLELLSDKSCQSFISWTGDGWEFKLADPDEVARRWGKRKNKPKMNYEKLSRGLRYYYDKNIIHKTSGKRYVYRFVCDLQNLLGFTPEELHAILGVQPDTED
The conditions noted are these: protein: recombinant; tags: N-terminal GST; dsDNA, one strand shown. An outline of the steps: as §1

Experiment [14] has as its target T9, SPDEF (Homo sapiens, UniProt O95238 1-335).
T9 sequence: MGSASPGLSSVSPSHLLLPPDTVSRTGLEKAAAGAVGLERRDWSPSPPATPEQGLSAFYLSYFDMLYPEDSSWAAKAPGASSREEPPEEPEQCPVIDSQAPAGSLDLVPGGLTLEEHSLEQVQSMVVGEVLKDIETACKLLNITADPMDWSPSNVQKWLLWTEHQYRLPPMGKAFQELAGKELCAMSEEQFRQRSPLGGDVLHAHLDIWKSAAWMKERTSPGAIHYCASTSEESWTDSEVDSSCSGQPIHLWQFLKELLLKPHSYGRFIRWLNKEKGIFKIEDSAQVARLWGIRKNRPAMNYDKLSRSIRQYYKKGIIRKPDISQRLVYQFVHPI
The settings on record: protein: recombinant; tags: N-terminal GST; dsDNA, one strand shown. In short, it runs like this:
as §1

Experiment [15] has as its target T10, ETV7 (Homo sapiens, UniProt Q9Y603 1-341).
T10 sequence: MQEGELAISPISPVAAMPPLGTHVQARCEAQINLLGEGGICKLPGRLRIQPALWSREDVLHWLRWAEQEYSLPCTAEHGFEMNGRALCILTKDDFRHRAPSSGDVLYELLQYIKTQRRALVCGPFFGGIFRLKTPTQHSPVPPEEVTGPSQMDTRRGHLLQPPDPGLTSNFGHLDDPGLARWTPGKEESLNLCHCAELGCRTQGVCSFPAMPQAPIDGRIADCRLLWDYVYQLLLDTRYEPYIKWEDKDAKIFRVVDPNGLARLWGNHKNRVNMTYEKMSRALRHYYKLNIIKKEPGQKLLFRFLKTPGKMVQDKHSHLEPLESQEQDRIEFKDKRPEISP
The conditions noted are these: protein: recombinant; tags: N-terminal GST; dsDNA, one strand shown. An outline of the steps: as §1

Experiment [16] addresses T11, ELF5 (Homo sapiens, UniProt Q9UKW6-2 1-255).
T11 sequence: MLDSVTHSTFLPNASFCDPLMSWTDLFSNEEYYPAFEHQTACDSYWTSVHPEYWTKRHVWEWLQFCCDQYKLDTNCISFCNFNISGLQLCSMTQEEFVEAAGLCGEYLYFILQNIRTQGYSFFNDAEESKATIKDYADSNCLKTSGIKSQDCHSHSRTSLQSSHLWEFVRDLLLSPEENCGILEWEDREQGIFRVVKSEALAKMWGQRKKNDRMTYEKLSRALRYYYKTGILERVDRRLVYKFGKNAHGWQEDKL
The settings on record: protein: recombinant; tags: N-terminal GST; dsDNA, one strand shown. An outline of the steps: as §1

Experiment [17] has as its target T12, ETV3 (Homo sapiens, UniProt P41162-2 1-143).
T12 sequence: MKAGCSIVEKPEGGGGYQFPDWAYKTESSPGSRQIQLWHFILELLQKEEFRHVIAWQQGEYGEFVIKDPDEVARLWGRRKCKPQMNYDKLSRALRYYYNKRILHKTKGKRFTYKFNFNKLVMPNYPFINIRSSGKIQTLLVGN
The conditions noted are these: protein: recombinant; tags: N-terminal GST; dsDNA, one strand shown. In short, it runs like this: as §1

Experiment [18] deals with ETV6 (Homo sapiens, UniProt P41212 1-452). The settings on record: protein: recombinant; tags: N-terminal GST; dsDNA, one strand shown. In short, it runs like this: as §1
ETV6, sequence (P41212 whole entry): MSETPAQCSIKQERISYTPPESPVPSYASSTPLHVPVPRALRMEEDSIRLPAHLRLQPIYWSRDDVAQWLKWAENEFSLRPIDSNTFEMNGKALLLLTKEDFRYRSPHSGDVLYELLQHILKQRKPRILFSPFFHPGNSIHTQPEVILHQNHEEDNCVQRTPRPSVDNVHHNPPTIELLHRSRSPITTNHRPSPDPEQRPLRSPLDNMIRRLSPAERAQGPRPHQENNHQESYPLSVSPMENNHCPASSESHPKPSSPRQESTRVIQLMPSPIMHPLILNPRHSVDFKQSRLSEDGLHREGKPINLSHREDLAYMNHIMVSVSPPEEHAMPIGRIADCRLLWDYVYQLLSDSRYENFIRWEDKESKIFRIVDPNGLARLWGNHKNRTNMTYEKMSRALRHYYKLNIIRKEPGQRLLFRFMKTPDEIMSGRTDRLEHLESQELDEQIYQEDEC

CRX, sequence (O43186 whole entry): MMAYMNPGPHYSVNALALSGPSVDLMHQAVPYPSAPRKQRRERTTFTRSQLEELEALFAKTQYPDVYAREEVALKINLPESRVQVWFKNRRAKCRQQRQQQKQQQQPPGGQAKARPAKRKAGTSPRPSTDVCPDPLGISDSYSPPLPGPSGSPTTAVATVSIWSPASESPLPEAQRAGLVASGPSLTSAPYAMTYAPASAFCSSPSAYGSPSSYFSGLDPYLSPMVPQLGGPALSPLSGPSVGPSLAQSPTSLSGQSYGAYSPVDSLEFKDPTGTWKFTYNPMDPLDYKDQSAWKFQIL
ETV5, sequence (P41161 whole entry): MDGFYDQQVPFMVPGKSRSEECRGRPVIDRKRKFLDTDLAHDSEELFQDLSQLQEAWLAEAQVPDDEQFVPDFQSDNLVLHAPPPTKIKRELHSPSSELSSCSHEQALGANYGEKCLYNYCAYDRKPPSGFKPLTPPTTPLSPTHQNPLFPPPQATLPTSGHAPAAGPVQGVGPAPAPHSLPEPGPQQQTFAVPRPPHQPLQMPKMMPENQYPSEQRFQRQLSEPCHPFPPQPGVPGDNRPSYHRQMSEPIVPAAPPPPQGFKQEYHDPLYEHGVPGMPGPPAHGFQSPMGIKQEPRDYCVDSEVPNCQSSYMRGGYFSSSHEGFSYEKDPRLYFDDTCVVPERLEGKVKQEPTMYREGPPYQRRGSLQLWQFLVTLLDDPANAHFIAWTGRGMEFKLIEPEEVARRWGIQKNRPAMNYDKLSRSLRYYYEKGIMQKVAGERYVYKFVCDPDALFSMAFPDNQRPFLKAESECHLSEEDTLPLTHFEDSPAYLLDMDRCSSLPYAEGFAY
ETV1, sequence (P50549 whole entry): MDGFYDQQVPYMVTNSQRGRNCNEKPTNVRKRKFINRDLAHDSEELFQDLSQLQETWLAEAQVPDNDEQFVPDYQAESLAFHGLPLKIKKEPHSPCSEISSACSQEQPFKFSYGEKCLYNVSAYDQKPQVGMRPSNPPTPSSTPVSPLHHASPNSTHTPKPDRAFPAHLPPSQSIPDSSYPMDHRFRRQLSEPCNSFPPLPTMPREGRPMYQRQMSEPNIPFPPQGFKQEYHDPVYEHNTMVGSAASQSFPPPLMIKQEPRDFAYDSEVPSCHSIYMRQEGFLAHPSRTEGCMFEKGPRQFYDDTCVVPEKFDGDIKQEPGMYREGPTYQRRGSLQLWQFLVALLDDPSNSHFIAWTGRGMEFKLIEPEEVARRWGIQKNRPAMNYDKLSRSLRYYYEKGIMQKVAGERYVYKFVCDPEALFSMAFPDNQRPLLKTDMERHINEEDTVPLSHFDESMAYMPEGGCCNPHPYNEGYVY
HSF1, sequence (Q00613 whole entry): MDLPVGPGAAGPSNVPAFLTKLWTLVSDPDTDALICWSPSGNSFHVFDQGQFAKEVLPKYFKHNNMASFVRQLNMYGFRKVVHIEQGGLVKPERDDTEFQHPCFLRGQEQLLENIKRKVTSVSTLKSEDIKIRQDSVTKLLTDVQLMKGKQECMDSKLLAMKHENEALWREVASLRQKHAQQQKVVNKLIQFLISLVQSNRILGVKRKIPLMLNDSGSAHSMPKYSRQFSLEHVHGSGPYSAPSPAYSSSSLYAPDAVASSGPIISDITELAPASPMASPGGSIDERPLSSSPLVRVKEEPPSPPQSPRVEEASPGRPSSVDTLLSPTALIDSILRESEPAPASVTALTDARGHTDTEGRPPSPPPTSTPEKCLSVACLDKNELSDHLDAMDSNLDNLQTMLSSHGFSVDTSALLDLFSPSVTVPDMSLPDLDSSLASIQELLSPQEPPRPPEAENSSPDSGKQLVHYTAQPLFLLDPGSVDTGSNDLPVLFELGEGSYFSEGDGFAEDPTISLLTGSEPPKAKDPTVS
ELF4, sequence (Q99607 whole entry): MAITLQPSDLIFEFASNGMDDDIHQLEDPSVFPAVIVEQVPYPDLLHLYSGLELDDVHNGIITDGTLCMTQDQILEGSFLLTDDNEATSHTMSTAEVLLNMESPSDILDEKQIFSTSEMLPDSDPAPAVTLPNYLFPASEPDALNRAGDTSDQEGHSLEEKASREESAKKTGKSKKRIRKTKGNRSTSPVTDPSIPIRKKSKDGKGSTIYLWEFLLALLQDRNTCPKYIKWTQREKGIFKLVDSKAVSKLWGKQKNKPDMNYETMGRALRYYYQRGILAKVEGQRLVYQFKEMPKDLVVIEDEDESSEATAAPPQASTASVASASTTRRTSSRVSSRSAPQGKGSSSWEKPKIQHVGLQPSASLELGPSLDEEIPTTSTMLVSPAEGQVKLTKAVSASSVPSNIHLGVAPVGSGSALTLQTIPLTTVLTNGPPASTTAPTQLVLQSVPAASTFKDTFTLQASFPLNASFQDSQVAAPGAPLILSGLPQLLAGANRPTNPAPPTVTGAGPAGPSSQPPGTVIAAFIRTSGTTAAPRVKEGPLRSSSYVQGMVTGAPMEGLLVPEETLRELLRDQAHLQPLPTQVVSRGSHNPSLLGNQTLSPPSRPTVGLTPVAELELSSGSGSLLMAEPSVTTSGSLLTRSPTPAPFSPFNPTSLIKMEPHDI

As to TACAGA, the binding signal in experiment [1] was 1.13 fold enrichment (6-mer frequency, TF over GST control); in experiment [2], 1.12 fold enrichment (6-mer frequency, TF over GST control); in experiment [3] it was 1.28 fold enrichment (6-mer frequency, TF over GST control); in experiment [4] it was 1.25 fold enrichment (6-mer frequency, TF over GST control); in experiment [5], 1.13 fold enrichment (6-mer frequency, TF over GST control); in experiment [6] it was 1.1 fold enrichment (6-mer frequency, TF over GST control). Besides, the binding signal in experiment [7] was 1.25 fold enrichment (6-mer frequency, TF over GST control); in experiment [8], 1.11 fold enrichment (6-mer frequency, TF over GST control); in experiment [9], 1.25 fold enrichment (6-mer frequency, TF over GST control); in [10], 1.16 fold enrichment (6-mer frequency, TF over GST control); in [11] it was 1.13 fold enrichment (6-mer frequency, TF over GST control); in experiment [12] it was 1.04 fold enrichment (6-mer frequency, TF over GST control). Also, the binding signal in experiment [13] is 1.14 fold enrichment (6-mer frequency, TF over GST control); in [14] it was 1.16 fold enrichment (6-mer frequency, TF over GST control); in experiment [15], 1.18 fold enrichment (6-mer frequency, TF over GST control); in experiment [16], 1.11 fold enrichment (6-mer frequency, TF over GST control); in [17], 1.1 fold enrichment (6-mer frequency, TF over GST control); in experiment [18], 1.1 fold enrichment (6-mer frequency, TF over GST control).
